Several values for one entry are separate records, joined by “and”; a condition that tells them apart may be missing. Equal entries are not always repeated. Among all 89,000 compounds or so, about 10 (0.01%) were called active. About 10% were inconclusive and are not listed. No stated cut-off is given here; in the data, active means activity change below about -37% (passing the limit was not always enough); inconclusive means no clear call, values can overlap the other calls; tested in A549 cells. The list is a sample of the results.
assay: Vaccinia orthopox stage-specific inhibition, primary screen, cell-based, single point (AID 1053133); conditions: Vaccinia-infected cells, mCherry/Venus stage reporter fluorescence, stronger effect = lower value, concentration not given here; activity change (Venus): measured here: Venus reporter, other viral stage

Row | SMILES | activity change (Venus) | activity change (mCherry)
1 | Cn1cnc(S(=O)(=O)N2C[C@@H]3N[C@H](C2)C3c2ccc(/C=C/c3ccccc3)cc2)c1 (some centres undefined) | 2.7% and -14.5% | 7.98% (inactive) and -24.7% (inactive)
2 | C[C@H](CO)N1C[C@H](C)[C@@H](CN(C)C(=O)Cc2ccncc2)Oc2ncc(C3=CCCCC3)cc2C1=O | -16% | -18.8% (inactive)
3 | CCC(=O)N1CC2(C1)[C@H](c1ccccc1)[C@@H](CO)N2C(=O)c1ccccc1 | -1.49% | -4.89% (inactive)
4 | COc1ccc(-c2ccc3n(c2=O)C[C@@H]2[C@@H](CO)[C@H](C(=O)Nc4ccccc4)[C@H]3N2C)cc1 | 4.65% | -0.0885% (inactive)
5 | CO[C@H]1CN(C)C(=O)c2ccc(NC(=O)c3ccno3)cc2OC[C@@H](C)N(S(C)(=O)=O)C[C@H]1C | 16.7% | 24.5% (inactive)
6 | Cc1ccc(F)cc1S(=O)(=O)N[C@@H]1CCN(Cc2ccc(-c3ccccc3)cc2)C1 | -24.3% | -23.2% (inactive)
7 | C[C@@H](NC(=O)C[C@H]1C[C@@H]2c3cc(NC(=O)Nc4ccccc4F)ccc3O[C@@H]2[C@H](CO)O1)c1ccccc1 | 0.165% | 4.14% (inactive)
8 | O=C(C[C@@H]1C[C@H]2c3cc(NC(=O)NC4CCCCC4)ccc3O[C@H]2[C@H](CO)O1)NCc1ccncc1 | 10.9% | -4.22% (inactive)
9 | COc1ccccc1NC(=O)N(C)C[C@H]1Oc2cc(Br)ccc2S(=O)(=O)N([C@H](C)CO)C[C@@H]1C | -7.91% and 3.04% | -12.3% (inactive) and -2.64% (inactive)
10 | O=C(C[C@@H]1CC[C@@H]2[C@H](COC[C@H](O)CN2C(=O)C2CC2)O1)NCc1ccncc1 | -2.42% | 0.733% (inactive)
11 | COCC#Cc1ccc2c(c1)O[C@@H](CN(C)C(=O)Nc1ccccc1F)[C@H](C)CN([C@H](C)CO)S2(=O)=O | 11.6% | 9.91% (inactive)
12 | CN1C(=O)c2cc(NC(=O)c3ccccc3)ccc2OC[C@H]2O[C@@H](CC(=O)O)CC[C@@H]21 | 4.29% | 9.5% (inactive)
13 | O=C(c1ccccn1)N1CC2(C1)[C@H](c1ccccc1)[C@H](CO)N2C(=O)C1CCCC1 | -9.04% | -13.9% (inactive)
14 | Cc1noc(C)c1NC(=O)N[C@@H]1CC[C@H](CC(=O)Nc2ccccc2)O[C@H]1CO | 10.3% | 4.56% (inactive)
15 | COc1ccc2c3c([nH]c2c1)[C@@H](CO)N(C(=O)c1cccc(F)c1)CC31CN(C(C)=O)C1 | -6.3% | 16.8% (inactive)
16 | CCC(=O)Nc1ccc2c(c1)OC[C@@H](C)N(Cc1ccccn1)C[C@H](C)[C@@H](OC)CN(C)C2=O | 5.46% | 6.05% (inactive)
17 | C[C@@H]1CN([C@H](C)CO)S(=O)(=O)c2ccc(C#CCC3CCCC3)cc2O[C@H]1CN(C)Cc1ccc(C(=O)O)cc1 | -4.35% | 11.2% (inactive)
18 | O=C(C[C@H]1CC[C@@H]2[C@H](COC[C@@H](O)CN2CC2CC2)O1)NCC1CC1 | 15.8% | 11.7% (inactive)
19 | C[C@H](CO)N1C[C@H](C)[C@@H](CN(C)C(=O)Nc2ccc3c(c2)OCO3)OCCCC[C@H](C)Oc2ccc(NS(=O)(=O)c3cn(C)cn3)cc2C1=O | 3.74% | 11.2% (inactive)

Row | SMILES | activity change (Venus) | activity change (mCherry)
20 | CO[C@H]1CN(C)C(=O)c2ccc(NC(=O)c3cc(C)on3)cc2OC[C@@H](C)NC[C@@H]1C | 4.97% | 2.62% (inactive)
21 | CCCc1cn(CC[C@H]2CC[C@@H](NS(=O)(=O)c3ccccc3Cl)[C@@H](CO)O2)nn1 | 1.1% | 5.97% (inactive)
22 | CCNC(=O)[C@H]1[C@H](CO)[C@H]2Cn3c(ccc(/C=C/c4ccccc4)c3=O)[C@@H]1N2C(=O)C1CCC1 | 12.9% | 11.2% (inactive)
23 | O=C(C[C@H]1C=C[C@@H](NC(=O)C2CCOCC2)[C@@H](CO)O1)NCC1CCCCC1 | 1.03% | 8.68% (inactive)
24 | O=C(CC1CC1)Nc1ccc2c(c1)[C@@H]1C[C@@H](CC(=O)NC3CCCCC3)O[C@@H](CO)[C@@H]1O2 | -4.69% | -3.33% (inactive)
25 | O=C(Nc1cc(F)ccc1F)N[C@@H]1C=C[C@@H](CC(=O)N2CCc3ccccc3C2)O[C@@H]1CO | -0.0639% | -17.7% (inactive)
26 | C[C@H](CO)N1C[C@H](C)[C@@H](CN(C)C(=O)c2cnccn2)Oc2ncc(Br)cc2C1=O | -0.956% | 2.65% (inactive)
27 | CCCNC(=O)N(C)C[C@H]1Oc2cc(C3=CCCCC3)ccc2S(=O)(=O)N([C@H](C)CO)C[C@H]1C | -0.298% | -6.09% (inactive)
28 | Cc1ccccc1S(=O)(=O)N[C@H]1CC[C@H](CCn2cc(-c3ccc(F)cc3)nn2)O[C@H]1CO | -25.8% | -28.8% (inactive)
29 | C[C@H]1CCCCO[C@H](CN(C)S(=O)(=O)c2cn(C)cn2)[C@@H](C)CN([C@@H](C)CO)C(=O)c2cc(NC(=O)C3CCCCC3)ccc2O1 | 4.42% | 9.05% (inactive)
30 | O=C(Nc1nccs1)[C@@H]1[C@@H](CO)[C@@H]2Cn3c(ccc(-c4cccnc4)c3=O)[C@@H]2N1CC1CC1 | 2.33% | 16.6% (inactive)
31 | COc1cccc(-c2cnc3c(c2)C(=O)N([C@H](C)CO)C[C@H](C)[C@@H](CN(C)Cc2ccc(C(=O)O)cc2)O3)c1 | 12.8% | 13.4% (inactive)
32 | COc1ccccc1-c1cnc2c(c1)C(=O)N([C@H](C)CO)C[C@H](C)[C@@H](CN(C)C(=O)CC1CC1)O2 | -0.21% | 5.06% (inactive)
33 | O=C(C[C@H]1CC[C@H]2[C@@H](COC[C@@H](O)CN2Cc2ccccc2F)O1)NCc1ccccc1F | 2.5% | -8.36% (inactive)
34 | O=C(C[C@H]1CC[C@H]2[C@@H](COC[C@@H](O)CN2S(=O)(=O)c2ccc(Cl)cc2)O1)NCCN1CCCCC1 | 2.96% | 7.02% (inactive)
35 | COCC#Cc1ccc(CC[C@H]2O[C@H]3CC[C@@H](CO)O[C@H]3C[C@H]2NC(=O)Nc2c(C)noc2C)cc1 | 12.1% | 18.6% (inactive)
36 | CC(=O)N(C)C[C@@H]1Oc2ncc(C#Cc3ccccn3)cc2C(=O)N([C@@H](C)CO)C[C@@H]1C | 9.68% | 7.16% (inactive)
37 | O=C(Cc1ccncc1)NCC[C@H]1CC[C@H](NC(=O)Nc2cccc(F)c2)[C@H](CO)O1 | 5.2% | 3.69% (inactive)
38 | COc1ccc(NC(=O)Nc2ccc3c(c2)C(=O)N([C@@H](C)CO)C[C@@H](C)[C@@H](CN(C)C(=O)Nc2ccc(F)cc2)OCCCC[C@@H](C)O3)cc1 | -5.96% | 0.168% (inactive)

Row | SMILES | activity change (Venus) | activity change (mCherry)
39 | Cn1cnc(CCNC(=O)[C@H]2[C@H](CO)[C@H]3Cn4c(cccc4=O)[C@H]3N2C(=O)Nc2ccccc2)c1 | 5.32% | 12% (inactive)
40 | COc1ccc(S(=O)(=O)Nc2ccc3c(c2)C(=O)N([C@@H](C)CO)C[C@H](C)[C@H](CN(C)Cc2ccc(C(=O)O)cc2)OCCCC[C@@H](C)O3)cc1 | 19.1% | 34.5% (inactive)
41 | O=C(C1CCCC1)N1[C@H](CO)[C@@H]2c3ccccc3N(S(=O)(=O)c3ccccc3)C[C@@H]21 | -0.835% | 3.15% (inactive)
42 | CCC(=O)N1CCC2(CC1)CN(Cc1ccc(Cl)cc1)[C@@H](CO)c1[nH]c3cc(OC)ccc3c12 | 3.95% | 2.91% (inactive)
43 | O=C(C[C@H]1CC[C@@H](NC(=O)c2ccc(F)cc2)[C@@H](CO)O1)NCc1ccncn1 | 6.42% | 11.2% (inactive)
44 | Cc1ccc(S(=O)(=O)NCC[C@@H]2CC[C@@H](NC(=O)CCN3CCCCC3)[C@@H](CO)O2)cc1 | 12.7% | 18.4% (inactive)
45 | Cc1ccccc1-c1ccc2c(c1)O[C@@H](CN(C)Cc1ccc(C(=O)O)cc1)[C@@H](C)CN([C@H](C)CO)S2(=O)=O | 9.16% and -2.89% | 13.4% (inactive) and 11.3% (inactive)
46 | COC(=O)[C@@H]1[C@@H](CO)[C@@H]2Cn3c(ccc(C4=CCCC4)c3=O)[C@@H]2N1Cc1cncnc1 | 12.2% | 12.2% (inactive)
47 | C[C@H](O)C#Cc1ccc([C@@H]2[C@@H](CO)N3CCCCN(C(=O)c4ccc(F)cc4)C[C@H]23)cc1 | -0.172% | 24.9% (inactive)
48 | COC(=O)C[C@H]1CC[C@H]2[C@H](COc3ccc(NC(=O)C4CC4)cc3C(=O)N2C)O1 | 8.69% | 16.9% (inactive)
49 | C[C@@H](NC(=O)C[C@H]1CC[C@H](NS(=O)(=O)c2cccc(F)c2)[C@H](CO)O1)c1ccccc1 | 2.54% | 12.2% (inactive)
50 | COc1ccc(NC(=O)N(C)C[C@@H]2OCCCC[C@H](C)Oc3ccc(NS(=O)(=O)c4cn(C)cn4)cc3C(=O)N([C@@H](C)CO)C[C@@H]2C)cc1 | 6.5% | 16% (inactive)
51 | CO[C@@H]1CN(C)C(=O)c2ccc(NS(=O)(=O)c3cccc(F)c3)cc2OC[C@H](C)N(C(=O)Cc2cccnc2)C[C@@H]1C | -6.63% | -1.85% (inactive)
52 | CCCNC(=O)N1[C@H](C#N)[C@@H](c2ccccc2C2=CCCCC2)[C@@H]1CO | 2.66% | -4.44% (inactive)
53 | O=C(C[C@H]1CC[C@H](NC(=O)c2ccc(F)cc2)[C@@H](CO)O1)NCCc1ccncc1 | -8.31% | 6.53% (inactive)
54 | CC(=O)N(C)C[C@@H]1Oc2cc(C#Cc3ccccc3F)ccc2S(=O)(=O)N([C@@H](C)CO)C[C@@H]1C | -24.5% | -31.1% (inactive)
55 | CCCNC(=O)N[C@H]1C=C[C@@H](CC(=O)NC2CCCCC2)O[C@H]1CO | -1.05% | -4.3% (inactive)
56 | CS(=O)(=O)Nc1ccc2c(c1)[C@H]1C[C@@H](CC(=O)N3CCOCC3)O[C@@H](CO)[C@H]1O2 | 11.4% | 11% (inactive)
57 | CC(C)NC(=O)N1[C@H](CO)[C@H](c2ccccc2)C12CN(C(=O)Cc1ccccc1)C2 | 4.09% | -7.19% (inactive)

From PubChem BioAssay AID1053133 (Broad Institute, 2014)
